{"source": "ChEMBL document CHEMBL1157539", "about": "“Thousands of chemical starting points for antimalarial lead identification” (Nature, 2010)", "data": [{"test_system": "Plasmodium falciparum", "assay": "GSK_TCMDC: Inhibition of Plasmodium falciparum 3D7 in whole red blood cells, using parasite LDH activity as an index of growth. Test compounds present at 2uM", "assay_type": "functional", "units": {"Inhibition": "%"}, "values": [{"compound": "CCCC1(NC[C@@H](O)[C@H](Cc2ccccc2)NC(=O)c2cc(NCC)cc(N3CCCCS3(=O)=O)c2)CC1.Cl", "Inhibition": 98}, {"compound": "CN(C(=O)c1nn(-c2ccccn2)c2nccc(-c3cccs3)c12)C1CCCCC1", "Inhibition": 87}, {"compound": "O=C(O)C(F)(F)F.c1cncc(CCNCc2ccc(-c3ccc(-c4nc5ccccc5[nH]4)s3)cc2)c1", "Inhibition": 100}, {"compound": "O=S(=O)(Nc1cccc(CCN2CCC(N3CCCCC3)CC2)c1)c1ccc(-c2ccccc2)cc1", "Inhibition": 100}, {"compound": "CCNc1cc(C(=O)N[C@@H](Cc2cc(F)cc(F)c2)[C@H](O)CNCc2cccc(C(F)(F)F)c2)cc(N2CCCCS2(=O)=O)c1.Cl", "Inhibition": 99}, {"compound": "NC1CCN(c2nc(NCCCc3ccc(O)cc3)nc(NCc3ccccc3-c3ccc(C(F)(F)F)cc3)n2)CC1.O=C(O)C(F)(F)F", "Inhibition": 100}, {"compound": "CCn1c(C)cc(C=C2SC(=Nc3ccccc3)NC2=O)c1C", "Inhibition": 90}, {"compound": "Cl.NOCCCCOc1cc(Cl)c(Cl)cc1Cl", "Inhibition": 92}, {"compound": "Cc1cnc(-c2ccc(NC(=O)c3coc4ccc(N5CC(C)N(C)C(C)C5)cc34)cc2)o1.Cl", "note": "(stereo not given)", "Inhibition": 96}, {"compound": "C[C@@H](C(N)=O)N1CCCCC1c1ccc(OCc2cccc(F)c2)cc1", "note": "(stereo not given in full)", "Inhibition": 84}, {"compound": "COC(=O)c1cccc(NC(=O)NC2CCN(c3ccnc(NCc4ccc(F)cc4)n3)CC2)c1", "Inhibition": 93}, {"compound": "Cn1cc(CCNc2ccnc(NCCc3coc4ccccc34)n2)c2ccccc21", "Inhibition": 87}, {"compound": "Cc1cc2ccccc2c(CON2C(=N)N=C(N)NC2(C)C)c1C.Cl", "Inhibition": 93}, {"compound": "NC(=O)c1cccc(C(=O)Nc2cccc(-c3cccc(-c4nc5cc(C(F)(F)F)ccc5[nH]4)c3)c2)c1", "Inhibition": 100}, {"compound": "CC(C)CCN(Cc1cncn1Cc1ccccc1F)C(=O)c1cncc(-c2ccccc2)c1", "Inhibition": 96}, {"compound": "CN1CCN(CCNc2c3ccccc3nc3c2ccc2ccccc23)CC1.Cl", "Inhibition": 100}, {"compound": "O=C(Nc1ccccc1)Nc1cccc(-c2cccc(-c3nc4cc(F)ccc4[nH]3)c2)c1", "Inhibition": 99}, {"compound": "CC1CCN(c2nc(C(=O)Nc3ccc(F)cc3C(F)(F)F)c(C(C)C)s2)CC1.O=C(O)C(F)(F)F", "Inhibition": 100}, {"compound": "CC1(C)N=C(N)N=C(N)N1OCCCOc1cc(Cl)c(Cl)cc1Cl.Cl", "Inhibition": 95}, {"compound": "CNCCNc1nccc(N2CCc3ncnc(Nc4ccc(OCc5cccc(F)c5)c(Cl)c4)c3C2)n1", "Inhibition": 100}, {"compound": "O=C(Nc1cccc(-c2cccc(-c3nc4ccccc4[nH]3)c2)c1)c1ccncc1", "Inhibition": 99}, {"compound": "CC[C@H](N/C(=N\\c1ccc(-c2ccccc2)cc1)Nc1ccc(C#N)cc1O)c1ccccc1", "Inhibition": 99}, {"compound": "O=C(Nc1ccccc1)N(Cc1cccc(-c2ccc(CNC3CCCC3)cc2)c1)C1CCN(Cc2ccccc2)CC1.O=C(O)C(F)(F)F", "Inhibition": 100}, {"compound": "Cc1cccc(S(=O)(=O)Nc2cccc(CCN3CCC(N4CCCCC4)CC3)c2)c1", "Inhibition": 87}, {"compound": "CC(C)(C)c1ccc(CN2CCC(CNC(=O)c3cc(-c4ccccc4Cl)cs3)C2)cc1.O=C(O)C(F)(F)F", "note": "(stereo not given)", "Inhibition": 100}, {"compound": "CN(C)c1ccc(Br)c(Br)c1", "Inhibition": 86}, {"compound": "CC(C)(C)c1cc(NC2CC2)nc(-c2ccccn2)n1", "Inhibition": 94}, {"compound": "CCOC(=O)NOC(C(=O)O)c1ccccc1", "note": "(stereo not given)", "Inhibition": 99}, {"compound": "CC(C)N1CCN(C(=O)c2ccc(CNCCCN3CCN(c4cccc(Cl)c4Cl)CC3)s2)CC1.Cl", "Inhibition": 100}, {"compound": "Cc1ccc(-c2nc3cc(C(=O)NC4CCN(Cc5ccccc5)CC4)ccc3[nH]2)cc1", "Inhibition": 100}, {"compound": "COc1cc2ccccc2c(OC)c1CNCCCCCCNCc1c(OC)cc2ccccc2c1OC.CS(=O)(=O)O", "Inhibition": 93}, {"compound": "CC(=O)Nc1ncc(C(=O)Nc2ccc(-c3cccc(-c4nc5cc(C(F)(F)F)ccc5[nH]4)c3)cc2)s1", "Inhibition": 100}, {"compound": "O=C(Nc1ccc(-c2ccc(-c3nc4cc(C(F)(F)F)ccc4[nH]3)s2)cc1)c1ccoc1", "Inhibition": 94}, {"compound": "CCCNCCc1ccc(NS(=O)(=O)c2cccc(-c3ccc(Cl)cc3)c2)cc1.Cl", "Inhibition": 100}, {"compound": "O=C(N[C@@H](Cc1ccccc1)CN1CCC(Oc2ccc(F)cc2)CC1)c1ccc(OCCCN2CCCCC2)cc1.O=C(O)C(F)(F)F", "Inhibition": 100}, {"compound": "Cc1cc(-c2cnc(N)c(-c3ccc(N4CCN(C)CC4)cc3)c2)cc(C)c1O", "Inhibition": 100}, {"compound": "CCOc1c(CNCCCNc2nc3ccccc3[nH]2)cc(I)cc1OC.Cl", "Inhibition": 100}, {"compound": "Cc1cc(NC(=O)NCCN2CCC(NS(=O)(=O)c3ccccc3F)CC2)c2ccccc2n1", "Inhibition": 81}, {"compound": "COc1ccccc1C1CN(Cc2coc3ccccc3c2=O)Cc2ccccc2O1", "note": "(stereo not given)", "Inhibition": 87}, {"compound": "COc1ccc(NC(=O)[C@H](Cc2ccccc2)Nc2cc(C)nc(NCc3ccccc3C)n2)cc1.O=C(O)C(F)(F)F", "Inhibition": 100}]}, {"test_system": "Plasmodium falciparum", "assay": "GSK_TCMDC: Inhibition of Plasmodium falciparum Dd2 in whole red blood cells, using parasite LDH activity as an index of growth. Test compounds present at 2uM", "assay_type": "functional", "units": {"Inhibition": "%"}, "values": [{"compound": "CCCC1(NC[C@@H](O)[C@H](Cc2ccccc2)NC(=O)c2cc(NCC)cc(N3CCCCS3(=O)=O)c2)CC1.Cl", "Inhibition": 98}, {"compound": "CN(C(=O)c1nn(-c2ccccn2)c2nccc(-c3cccs3)c12)C1CCCCC1", "Inhibition": 1}, {"compound": "O=C(O)C(F)(F)F.c1cncc(CCNCc2ccc(-c3ccc(-c4nc5ccccc5[nH]4)s3)cc2)c1", "Inhibition": 99}, {"compound": "O=S(=O)(Nc1cccc(CCN2CCC(N3CCCCC3)CC2)c1)c1ccc(-c2ccccc2)cc1", "Inhibition": 49}, {"compound": "CCNc1cc(C(=O)N[C@@H](Cc2cc(F)cc(F)c2)[C@H](O)CNCc2cccc(C(F)(F)F)c2)cc(N2CCCCS2(=O)=O)c1.Cl", "Inhibition": 80}, {"compound": "NC1CCN(c2nc(NCCCc3ccc(O)cc3)nc(NCc3ccccc3-c3ccc(C(F)(F)F)cc3)n2)CC1.O=C(O)C(F)(F)F", "Inhibition": 88}, {"compound": "CCn1c(C)cc(C=C2SC(=Nc3ccccc3)NC2=O)c1C", "Inhibition": 87}, {"compound": "Cl.NOCCCCOc1cc(Cl)c(Cl)cc1Cl", "Inhibition": 5}, {"compound": "Cc1cnc(-c2ccc(NC(=O)c3coc4ccc(N5CC(C)N(C)C(C)C5)cc34)cc2)o1.Cl", "note": "(stereo not given)", "Inhibition": 39}, {"compound": "C[C@@H](C(N)=O)N1CCCCC1c1ccc(OCc2cccc(F)c2)cc1", "note": "(stereo not given in full)", "Inhibition": 96}, {"compound": "COC(=O)c1cccc(NC(=O)NC2CCN(c3ccnc(NCc4ccc(F)cc4)n3)CC2)c1", "Inhibition": 39}, {"compound": "Cn1cc(CCNc2ccnc(NCCc3coc4ccccc34)n2)c2ccccc21", "Inhibition": 28}, {"compound": "Cc1cc2ccccc2c(CON2C(=N)N=C(N)NC2(C)C)c1C.Cl", "Inhibition": 31}, {"compound": "NC(=O)c1cccc(C(=O)Nc2cccc(-c3cccc(-c4nc5cc(C(F)(F)F)ccc5[nH]4)c3)c2)c1", "Inhibition": 85}, {"compound": "CC(C)CCN(Cc1cncn1Cc1ccccc1F)C(=O)c1cncc(-c2ccccc2)c1", "Inhibition": 3}, {"compound": "CN1CCN(CCNc2c3ccccc3nc3c2ccc2ccccc23)CC1.Cl", "Inhibition": 66}, {"compound": "O=C(Nc1ccccc1)Nc1cccc(-c2cccc(-c3nc4cc(F)ccc4[nH]3)c2)c1", "Inhibition": 41}, {"compound": "CC1CCN(c2nc(C(=O)Nc3ccc(F)cc3C(F)(F)F)c(C(C)C)s2)CC1.O=C(O)C(F)(F)F", "Inhibition": 66}, {"compound": "CC1(C)N=C(N)N=C(N)N1OCCCOc1cc(Cl)c(Cl)cc1Cl.Cl", "Inhibition": 95}, {"compound": "CNCCNc1nccc(N2CCc3ncnc(Nc4ccc(OCc5cccc(F)c5)c(Cl)c4)c3C2)n1", "Inhibition": 98}, {"compound": "O=C(Nc1cccc(-c2cccc(-c3nc4ccccc4[nH]3)c2)c1)c1ccncc1", "Inhibition": 38}, {"compound": "CC[C@H](N/C(=N\\c1ccc(-c2ccccc2)cc1)Nc1ccc(C#N)cc1O)c1ccccc1", "Inhibition": 97}, {"compound": "O=C(Nc1ccccc1)N(Cc1cccc(-c2ccc(CNC3CCCC3)cc2)c1)C1CCN(Cc2ccccc2)CC1.O=C(O)C(F)(F)F", "Inhibition": 96}, {"compound": "Cc1cccc(S(=O)(=O)Nc2cccc(CCN3CCC(N4CCCCC4)CC3)c2)c1", "Inhibition": 13}, {"compound": "CC(C)(C)c1ccc(CN2CCC(CNC(=O)c3cc(-c4ccccc4Cl)cs3)C2)cc1.O=C(O)C(F)(F)F", "note": "(stereo not given)", "Inhibition": 56}, {"compound": "CN(C)c1ccc(Br)c(Br)c1", "Inhibition": 0}, {"compound": "CC(C)(C)c1cc(NC2CC2)nc(-c2ccccn2)n1", "Inhibition": 79}, {"compound": "CCOC(=O)NOC(C(=O)O)c1ccccc1", "note": "(stereo not given)", "Inhibition": 17}, {"compound": "CC(C)N1CCN(C(=O)c2ccc(CNCCCN3CCN(c4cccc(Cl)c4Cl)CC3)s2)CC1.Cl", "Inhibition": 44}, {"compound": "Cc1ccc(-c2nc3cc(C(=O)NC4CCN(Cc5ccccc5)CC4)ccc3[nH]2)cc1", "Inhibition": 53}, {"compound": "COc1cc2ccccc2c(OC)c1CNCCCCCCNCc1c(OC)cc2ccccc2c1OC.CS(=O)(=O)O", "Inhibition": 91}, {"compound": "CC(=O)Nc1ncc(C(=O)Nc2ccc(-c3cccc(-c4nc5cc(C(F)(F)F)ccc5[nH]4)c3)cc2)s1", "Inhibition": 92}, {"compound": "O=C(Nc1ccc(-c2ccc(-c3nc4cc(C(F)(F)F)ccc4[nH]3)s2)cc1)c1ccoc1", "Inhibition": 54}, {"compound": "CCCNCCc1ccc(NS(=O)(=O)c2cccc(-c3ccc(Cl)cc3)c2)cc1.Cl", "Inhibition": 36}, {"compound": "O=C(N[C@@H](Cc1ccccc1)CN1CCC(Oc2ccc(F)cc2)CC1)c1ccc(OCCCN2CCCCC2)cc1.O=C(O)C(F)(F)F", "Inhibition": 92}, {"compound": "Cc1cc(-c2cnc(N)c(-c3ccc(N4CCN(C)CC4)cc3)c2)cc(C)c1O", "Inhibition": 99}, {"compound": "CCOc1c(CNCCCNc2nc3ccccc3[nH]2)cc(I)cc1OC.Cl", "Inhibition": 4}, {"compound": "Cc1cc(NC(=O)NCCN2CCC(NS(=O)(=O)c3ccccc3F)CC2)c2ccccc2n1", "Inhibition": 44}, {"compound": "COc1ccccc1C1CN(Cc2coc3ccccc3c2=O)Cc2ccccc2O1", "note": "(stereo not given)", "Inhibition": 61}, {"compound": "COc1ccc(NC(=O)[C@H](Cc2ccccc2)Nc2cc(C)nc(NCc3ccccc3C)n2)cc1.O=C(O)C(F)(F)F", "Inhibition": 71}]}]}
